This is an account of results in PubChem BioAssay (NCI).

This is part of a sample that, as a whole, favours compounds with a hit. Of some 83,000 tested, about 20% had one in any assay.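 Cells were grown in 96-well plates and exposed to the test compound at a single concentration for 48 hours; results are reported as percent growth, with values below 10 considered active.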 Unmarked numbers belong to inactive results. Activity calls are given as the source filed them.

Among the test systems are SR leukemia; RPMI-8226 leukemia; OVCAR-8 ovarian; OVCAR-5 ovarian; SK-OV-3 ovarian; IGROV1 ovarian; OVCAR-3 ovarian; HS 578T breast; NCI/ADR-RES ovarian; T-47D breast; BT-549 breast; MDA-MB-435 melanoma; SW-620 colon; MCF7 breast; HCT-116 colon; HCC-2998 colon; KM12 colon; OVCAR-4 ovarian.
Common to all, as to experiment: NCI-60 one-dose screen, 48 h (100 = growth as untreated, 0 = no growth, -100 = all killed)
Common to all, as to conditions: 10 µM unless noted

On to `COc1ccc(C/C(C)=C(\c2ccc(Cl)cc2)c2ccc(OCCN3CCCCCC3)cc2)cc1`, for which the growth is 9.97% (active) in the assay with SR leukemia; 54.3% in the assay with RPMI-8226 leukemia; 89.4% in the assay with OVCAR-8 ovarian; 82.5% with OVCAR-5 ovarian; 103% in the assay with SK-OV-3 ovarian; 78.1% in the assay with IGROV1 ovarian. Further, the growth in the assay on OVCAR-3 ovarian is 80.4%; in the assay with HS 578T breast it was 98.4%; in the assay with NCI/ADR-RES ovarian, 85.7%; with T-47D breast it was 56.8%; in the assay on BT-549 breast, 94.9%; in the assay with MDA-MB-435 melanoma it was 88.7%. Besides, the growth in the assay on SW-620 colon was 58.4%; in the assay on MCF7 breast it was 62.7%; in the assay with HCT-116 colon, 56.5%; with HCC-2998 colon, 83.1%; in the assay with KM12 colon it was 73.9%.
Regarding `CC1(C)CC(C(=O)OCCCCCCCCCCC[P+](c2ccccc2)(c2ccccc2)c2ccccc2)C(C)(C)N1O` (stereo not drawn), the growth with SR leukemia was -58.4% (active); with RPMI-8226 leukemia it was -43.8% (active); in the assay on OVCAR-8 ovarian it was -39% (active); in the assay with OVCAR-5 ovarian it was -62.9% (active); in the assay on OVCAR-4 ovarian, -31.5% (active); in the assay on IGROV1 ovarian, -58.7% (active). Moreover, the growth in the assay on OVCAR-3 ovarian was -95.9% (active); in the assay on HS 578T breast it was -44% (active); with NCI/ADR-RES ovarian, 14.6%; in the assay with T-47D breast, -54.3% (active); in the assay on BT-549 breast it was -42.1% (active); in the assay with MDA-MB-435 melanoma it was -70.3% (active). The growth in the assay with SW-620 colon is -81% (active); in the assay with MCF7 breast, -80.6% (active); in the assay on HCT-116 colon it was -8.91% (active); in the assay with HCC-2998 colon, -84.9% (active); in the assay on KM12 colon, -94.6% (active).
Consider `Nc1cc2nc3ccccc3sc-2cc1=O`, for which the growth was 2.91% (active) with SR leukemia; 45.2% in the assay with RPMI-8226 leukemia; 64.4% in the assay with OVCAR-8 ovarian; 94.2% with OVCAR-5 ovarian; 73.3% with OVCAR-4 ovarian; 54.7% with IGROV1 ovarian. Further, the growth in the assay with OVCAR-3 ovarian was 65.2%; in the assay on HS 578T breast, 85.1%; in the assay with NCI/ADR-RES ovarian, 81.1%; in the assay with T-47D breast, 71.1%; in the assay on BT-549 breast, 63.1%; in the assay with MDA-MB-435 melanoma, -68.2% (active). In addition, the growth with SW-620 colon is 84.7%; in the assay with MCF7 breast, 44.3%; with HCT-116 colon, 72.7%; with HCC-2998 colon, 100%; with KM12 colon, 80.8%.
On to `CCCCCC(=O)N(CCCC)CCCC`, for which the growth was 95.5% in the assay with SR leukemia; 93.8% with RPMI-8226 leukemia; 102% with OVCAR-8 ovarian; 103% in the assay with OVCAR-5 ovarian; 84.6% with OVCAR-4 ovarian; 113% in the assay with IGROV1 ovarian. In addition, the growth is 120% with OVCAR-3 ovarian; 109% in the assay with HS 578T breast; 111% in the assay with NCI/ADR-RES ovarian; 109% in the assay with T-47D breast; 102% in the assay on BT-549 breast; 89.4% in the assay on MDA-MB-435 melanoma. Also, the growth was 117% in the assay on SW-620 colon; 123% in the assay on MCF7 breast; 108% in the assay with HCT-116 colon; 111% with HCC-2998 colon; 109% with KM12 colon.
For the compound `Fc1ccc(Cc2ccc(F)cc2)cc1`, the growth with SR leukemia is 116%; in the assay on RPMI-8226 leukemia, 108%; in the assay with OVCAR-8 ovarian, 108%; in the assay with OVCAR-5 ovarian, 102%; in the assay on OVCAR-4 ovarian it was 101%; in the assay on IGROV1 ovarian, 102%. The growth in the assay with OVCAR-3 ovarian is 112%; with HS 578T breast, 114%; in the assay with T-47D breast it was 101%; with MDA-MB-435 melanoma, 114%; in the assay on SW-620 colon, 99.1%; in the assay on MCF7 breast, 99%. Besides, the growth in the assay with HCT-116 colon was 102%; with HCC-2998 colon, 114%; with KM12 colon, 108%.
Consider `O=[N+]([O-])c1cccc(-c2nc3sccn3c2-c2ccnc(NCCNS(=O)(=O)c3ccc(C(F)(F)F)cc3)n2)c1`, for which the growth with SR leukemia is 39.2%; in the assay on RPMI-8226 leukemia it was 4.8% (active); in the assay with OVCAR-8 ovarian, 26.1%; in the assay on OVCAR-5 ovarian it was 87.4%; with OVCAR-4 ovarian it was 31.2%; with IGROV1 ovarian, 27.1%. The growth in the assay on OVCAR-3 ovarian was 40.5%; in the assay on HS 578T breast it was 66.4%; with NCI/ADR-RES ovarian it was 26.9%; with T-47D breast it was -3.01% (active); in the assay on BT-549 breast it was 26.4%; in the assay with MDA-MB-435 melanoma, 20.7%. The growth in the assay on SW-620 colon was 69.8%; in the assay with MCF7 breast, 21.9%; in the assay with HCT-116 colon it was 35.6%; in the assay with HCC-2998 colon it was 65.2%; in the assay with KM12 colon it was 22.5%.
In the case of `CC/C=C\C[C@H](F)C/C=C1/C(=O)C=C[C@@H]1C/C=C\CCCC(=O)OC`, the growth is -25.8% (active) in the assay with SR leukemia; -10.4% (active) in the assay with RPMI-8226 leukemia; -15.4% (active) in the assay on OVCAR-8 ovarian; 68.2% in the assay on OVCAR-5 ovarian; 24.2% with OVCAR-4 ovarian; 10.6% with IGROV1 ovarian. Also, the growth in the assay on OVCAR-3 ovarian was -13.2% (active); in the assay with HS 578T breast, 45.2%; in the assay on NCI/ADR-RES ovarian, 14.2%; in the assay with T-47D breast, 4.66% (active); in the assay on BT-549 breast, -2.64% (active); in the assay on MDA-MB-435 melanoma it was 0.0777% (active). For the same compound, the growth in the assay on SW-620 colon was 14.3%; in the assay with MCF7 breast it was 11.6%; in the assay on HCT-116 colon it was -54.6% (active); with KM12 colon, -27.7% (active).
Turning to `Cn1c2ccccc2c2c3c(c4c5ccccc5[nH]c4c21)C(=O)N(N)C3=O`, the growth is 5.54% (active) in the assay with SR leukemia; 57.2% with RPMI-8226 leukemia; 66.7% in the assay on OVCAR-8 ovarian; 89.3% with OVCAR-5 ovarian; 74% in the assay with SK-OV-3 ovarian; 72.7% in the assay with IGROV1 ovarian. For the same compound, the growth in the assay with OVCAR-3 ovarian was 69.6%; with HS 578T breast it was 79.5%; with NCI/ADR-RES ovarian, 71.6%; in the assay on T-47D breast, 30.9%; with BT-549 breast, 46.6%; in the assay with MDA-MB-435 melanoma, 57.9%. Also, the growth with SW-620 colon was 44.7%; in the assay with MCF7 breast, 23.9%; in the assay on HCT-116 colon it was 40.7%; in the assay on HCC-2998 colon, 74.4%; in the assay on KM12 colon, 62.8%.
